This passage reports Potency, activity change, negative = inhibition and activity, negative = inhibition results from PubChem BioAssay (NCATS).

Assay [1] deals with Lysosomal acid glucosylceramidase (Homo sapiens) (UniProt P04062). Briefly: Glucocerebrosidase-p2 (AID 348; in the data active = potency below about 10 µM; note: potency is the fitted concentration of half-maximal effect). The following applies: purified GBA, blue fluorogenic substrate, 40 min. Summed up: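 Normal human glucocerebrosidase (0.2 nM) with blue fluorogenic substrate (80 uM final) in citrate/phosphate pH 5.9 with 10mM sodium taurocholate, 0.01% tween-20; 40 min RT, NaOH/glycine stop; fluorescence Ex 365/Em 440; AC50 from a titration from 0.6 nM upwards.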
Sequence of Lysosomal acid glucosylceramidase (Homo sapiens) (P04062 whole entry, looked up): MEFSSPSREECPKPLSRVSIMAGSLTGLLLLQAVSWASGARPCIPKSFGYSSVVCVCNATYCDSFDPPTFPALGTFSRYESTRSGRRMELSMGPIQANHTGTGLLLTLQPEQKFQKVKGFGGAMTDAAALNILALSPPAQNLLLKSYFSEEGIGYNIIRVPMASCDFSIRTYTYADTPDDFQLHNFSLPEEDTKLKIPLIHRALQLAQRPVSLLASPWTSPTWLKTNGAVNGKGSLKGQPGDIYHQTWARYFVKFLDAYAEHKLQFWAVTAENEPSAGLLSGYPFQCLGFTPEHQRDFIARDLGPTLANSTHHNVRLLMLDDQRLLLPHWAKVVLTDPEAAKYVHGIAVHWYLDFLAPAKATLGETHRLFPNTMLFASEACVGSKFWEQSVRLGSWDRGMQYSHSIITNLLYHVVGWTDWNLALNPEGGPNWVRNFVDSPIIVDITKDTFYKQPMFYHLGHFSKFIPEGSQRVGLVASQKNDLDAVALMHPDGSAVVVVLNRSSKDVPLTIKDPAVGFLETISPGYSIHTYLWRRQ

A short description of assay [2]: AP1 Signaling Pathway (AID 357).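 Note: ME-180 reporter cells stimulated with EGF at its EC50 level; % is set by controls: 0 for no effect and ±100 for the full control effect.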 The following applies: ME-180 AP-1-bla reporter, EGF-induced, beta-lactamase ratio, 5 h; at 7.69 µM (top of the series) unless noted. Summed up:
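AP-1-bla ME-180 cells, Opti-MEM + 0.5% dialyzed FBS, plated overnight 37 °C. Cpd titration + EC50 EGF, 5 h 37 °C. CCF4 2.5 h RT; ex 405, em 460/530 ratio → %activity, AC50.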

Assay [3] addresses Cytochrome P450 1A2 (Homo sapiens) (UniProt P05177). Briefly: p450-cyp1a2 (AID 410; calls by dose curve; note: potency is the fitted concentration of half-maximal effect). The following applies: recombinant CYP1A2, luciferin-ME demethylation, luminescence; series mostly up to 11.4 µM. Summed up: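 20nM CYP1A2, 100uM Luciferin-ME (=Km), 100mM KPO4; cpd 10 min RT; +NADPH regen, 60 min RT; stop/detect 20 min; luminescence. Normalized to furafylline 57 uM = full inhibition.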

A short description of assay [4]: NFAT Signaling Pathway (AID 444).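 Note: carbachol stimulus at about its EC50 of 1 µM final; % is set by controls: 0 for no effect and ±100 for the full control effect.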 The following applies: Jurkat NFAT-bla M1, carbachol, beta-lactamase ratio, 5 h; at 7.69 µM (top of the series) unless noted. Summed up: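 Read-out: CCF4 FRET ratio (460 nm/530 nm) after 1 h RT dye loading, used for %activity and AC50 from titration series. Cells: Jurkat NFAT-β-lactamase/M1 line, treated with compound plus 1 uM carbachol for 5 h, 37 °C.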

The nature of assay [5]: Stat Signaling Pathway (AID 446).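 Note: ME-180 cervical cancer cells given 40 pM IL-6 alongside compound; SIE-controlled beta-lactamase reporter measured as 460/530 nm FRET emission ratio; % is set by controls: 0 for no effect and ±100 for the full control effect.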 The following applies: ME-180 (cervical carcinoma) SIE beta-lactamase reporter, IL-6 stimulated, 5 h; at 7.69 µM (top of the series) unless noted. Summed up: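 FRET read-out (405 nm excitation, 460/530 nm emission) of a beta-lactamase reporter under a STAT-inducible element in ME-180 cervical carcinoma cells. Cells with compound receive 40 pM IL-6 for 5 h. Values are normalised to AC90 stimulation and AC90 JAK-inhibitor controls.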

Assay [6] addresses Glucocorticoid receptor (Homo sapiens) (UniProt P04150). Put plainly: GR-GFP Redistribution (AID 450;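 active = compounds whose dose series gives a full or clear partial fitted curve of increased nuclear translocation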; note: potency is the fitted concentration of half-maximal effect). The following applies: U2OS GR-GFP nuclear translocation, laser cytometry, 2 h.
The target is the same in assay [7]. Briefly: GR-EFC Redistribution (AID 451; calls by dose curve; note: potency is the fitted concentration of half-maximal effect). The following applies: CHO-K1 GR-EFC translocation, beta-gal luminescence, 2 h. Summed up:
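Translocation of GR-ED fusion to nuclear EA restores b-gal, read by luminescence after 1 h room-temperature detection. Engineered CHO-K1 biosensor cells, 1,000/well, exposed 2 h at 37 C to titrations up to 46 uM final.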

Assay [8] has as its target Mitogen-activated protein kinase 10 (Mus musculus) (UniProt Q61831). Briefly: JNK3 AlphaScreen Assay (AID 530).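 Note: kinase came from lysate of stimulated human HepG2 cells; signal reports phosphorylation of biotinylated GST-cJun 1-79 at Ser73 with 10 µM ATP; % is set by controls: 0 for no effect and ±100 for the full control effect.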 The following applies: JNK3 lysate, c-Jun phosphorylation; series mostly up to 11.4 µM. Summed up: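 Kinase buffer: 20 mM Tris-HCl pH 7.6, 10 mM MgCl2, 1 mM DTT, 0.1 mM Na3VO4, 0.01% Tween-20; ATP 10 uM. Substrate biotin-GST-cJun(1-79), enzyme from activated HepG2 lysates. Detection by Ser73 phospho-antibody AlphaScreen.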

The target in assay [9] is 3',5'-cyclic-AMP phosphodiesterase 4B (Homo sapiens) (UniProt Q07343). Briefly: qHTS Assay for Inhibitors of PDE-IV (AID 607; active = well fitted activation curve with a large enough effect in the main read-out, with a control signal flat, not every such curve was filed as active; note: % of control where 0% means no effect). The following applies: HEK293 ACTOne CNG channel cells, membrane potential fluorescence; series mostly up to 22.9 µM. Summed up: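 Cell-based read-out of cAMP via a modified cyclic nucleotide-gated channel and membrane potential dye (535/590 nm) in HEK293 cells expressing PDE4 endogenously. Compounds tested up to 22.9 uM final; 100 uM RO 20-1724 reference.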
Sequence of 3',5'-cyclic-AMP phosphodiesterase 4B (Homo sapiens) (Q07343 whole entry, looked up): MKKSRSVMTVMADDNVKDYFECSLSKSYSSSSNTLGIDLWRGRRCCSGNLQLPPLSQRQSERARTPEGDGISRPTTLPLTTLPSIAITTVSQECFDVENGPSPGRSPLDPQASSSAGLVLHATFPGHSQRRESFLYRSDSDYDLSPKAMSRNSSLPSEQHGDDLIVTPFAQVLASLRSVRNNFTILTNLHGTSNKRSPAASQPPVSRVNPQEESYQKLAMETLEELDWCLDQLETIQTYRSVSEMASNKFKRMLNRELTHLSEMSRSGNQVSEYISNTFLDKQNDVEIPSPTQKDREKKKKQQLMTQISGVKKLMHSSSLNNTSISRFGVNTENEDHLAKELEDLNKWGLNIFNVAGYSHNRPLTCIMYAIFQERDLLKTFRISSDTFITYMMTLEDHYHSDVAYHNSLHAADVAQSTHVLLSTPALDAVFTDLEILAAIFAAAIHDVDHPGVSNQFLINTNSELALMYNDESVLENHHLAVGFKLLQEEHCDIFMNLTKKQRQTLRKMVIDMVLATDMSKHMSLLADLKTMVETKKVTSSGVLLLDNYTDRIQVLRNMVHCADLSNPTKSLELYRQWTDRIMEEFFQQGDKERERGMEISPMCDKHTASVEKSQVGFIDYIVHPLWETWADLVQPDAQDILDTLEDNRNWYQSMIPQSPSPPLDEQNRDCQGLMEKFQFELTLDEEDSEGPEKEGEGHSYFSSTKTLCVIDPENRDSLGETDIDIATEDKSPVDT

A number with no mark means an inactive call. Inconclusive results are not listed. Calls of active or inactive are those of the source. Unless noted, calls come from the whole dose curve; as a rule, active = well fitted curve in either direction with a large enough effect (not every such curve was filed as active); inconclusive = small, poorly fitted or top-dose-only effect, or another doubt; inactive = flat fitted curve, though single readings scatter. Where only a bound is given, the exact number is not on record here.

Sequence of Cytochrome P450 1A2 (Homo sapiens) (P05177 whole entry, looked up): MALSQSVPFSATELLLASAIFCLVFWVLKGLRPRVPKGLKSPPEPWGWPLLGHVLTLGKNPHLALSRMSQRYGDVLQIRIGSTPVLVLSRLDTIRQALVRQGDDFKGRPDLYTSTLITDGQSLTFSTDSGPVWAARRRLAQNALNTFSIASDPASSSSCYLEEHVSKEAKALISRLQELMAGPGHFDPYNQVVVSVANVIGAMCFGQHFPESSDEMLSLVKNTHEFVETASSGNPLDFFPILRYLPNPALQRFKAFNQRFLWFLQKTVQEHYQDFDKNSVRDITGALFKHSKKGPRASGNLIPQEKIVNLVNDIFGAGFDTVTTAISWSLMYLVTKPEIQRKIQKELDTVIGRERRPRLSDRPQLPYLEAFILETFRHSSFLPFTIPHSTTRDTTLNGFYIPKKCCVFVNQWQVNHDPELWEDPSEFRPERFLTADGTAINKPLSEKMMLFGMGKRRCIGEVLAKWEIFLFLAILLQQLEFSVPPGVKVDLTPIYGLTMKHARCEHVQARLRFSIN
Sequence of Glucocorticoid receptor (Homo sapiens) (P04150 whole entry, looked up): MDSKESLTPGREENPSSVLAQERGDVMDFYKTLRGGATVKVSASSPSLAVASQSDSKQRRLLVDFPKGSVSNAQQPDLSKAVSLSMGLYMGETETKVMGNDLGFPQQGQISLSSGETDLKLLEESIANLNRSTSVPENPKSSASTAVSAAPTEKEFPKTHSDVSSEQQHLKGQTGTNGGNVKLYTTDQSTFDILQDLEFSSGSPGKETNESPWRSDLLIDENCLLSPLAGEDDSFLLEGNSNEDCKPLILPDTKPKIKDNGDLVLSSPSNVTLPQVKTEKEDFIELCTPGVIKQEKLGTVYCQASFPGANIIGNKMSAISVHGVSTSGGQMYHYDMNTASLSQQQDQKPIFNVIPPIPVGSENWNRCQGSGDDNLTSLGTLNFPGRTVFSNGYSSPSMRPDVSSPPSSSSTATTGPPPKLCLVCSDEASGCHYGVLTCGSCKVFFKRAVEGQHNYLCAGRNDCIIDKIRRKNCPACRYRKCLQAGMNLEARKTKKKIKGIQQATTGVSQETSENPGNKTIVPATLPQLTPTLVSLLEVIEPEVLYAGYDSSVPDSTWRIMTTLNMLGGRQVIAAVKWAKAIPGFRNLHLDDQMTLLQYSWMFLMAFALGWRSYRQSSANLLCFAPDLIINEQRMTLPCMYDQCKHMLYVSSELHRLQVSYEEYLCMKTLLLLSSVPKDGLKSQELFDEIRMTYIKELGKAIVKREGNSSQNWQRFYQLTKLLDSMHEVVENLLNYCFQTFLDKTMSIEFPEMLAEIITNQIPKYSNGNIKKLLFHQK

Consider `O=C(O)Cc1c(O)ccc2ccccc12`, for which the Potency is greater than 11.4 µM in [1], greater than 46 µM in assay [6] and greater than 9.22 µM in [7]. Besides, the activity change, negative = inhibition in [2] is 1.11%; in assay [4] it was 12.6%. Besides, the Potency entry in assay [3], in assay [8] and in assay [9] was “inactive” each time. Further, the activity, negative = inhibition in assay [5] was 7.17%.
`Clc1ccc2c(NCCNc3ccnc4cc(Cl)ccc34)ccnc2c1`: the Potency in [1] was greater than 11.4 µM; in assay [3], 5.01 µM (active); in [6] it was greater than 46 µM; in [7], greater than 9.22 µM. Further, the figures for the activity change, negative = inhibition in assay [2] and in assay [4] were -4.82% and 4.01%, respectively. Besides, the activity, negative = inhibition in [5] is 9.24%. The Potency entry in assay [8] and in [9] was “inactive” throughout.
`CN(C)CCCn1cnc2cc(Cl)c(Cl)cc21`: the Potency in [1] is greater than 11.4 µM; in [6] it was greater than 46 µM; in assay [7] it was greater than 9.22 µM. The activity change, negative = inhibition is 1.9% in [2], -20% [at 2.29 µM] in assay [3] and -23.5% in [4]. For the same compound, the activity, negative = inhibition in [5] was 11.7%. In addition, the Potency result in assay [8] and in [9] was “inactive” each time.
In the case of `CCCCn1cnc2c(SC)ncnc21`, the Potency in assay [1] is greater than 11.4 µM; in assay [3] it was 3.16 µM (active); in assay [6], greater than 46 µM; in [7], greater than 9.22 µM. In addition, the activity change, negative = inhibition in [2] was -0.746%; in assay [4] it was 5.83%. Moreover, in assay [5], the activity, negative = inhibition is 8.32%. Besides, the Potency result in assay [8] and in assay [9] was “inactive” each time.
As to `C[C@H](Br)C(=O)c1ccc2cc(Br)c3ccccc3c2c1`, the Potency was greater than 11.4 µM in assay [1], 0.158 µM (active) in assay [3], greater than 46 µM in assay [6] and greater than 9.22 µM in [7]. For the same compound, the activity change, negative = inhibition in assay [2] is -18.5%; in assay [4], 26.1%. Moreover, the activity, negative = inhibition in assay [5] was -2.19%. The Potency result in assay [8] and in [9] was “inactive” throughout.
On to `C[C@@H](CNC(N)=O)NC(N)=O`, for which the Potency in assay [1] is greater than 11.4 µM; in assay [6], greater than 46 µM; in assay [7] it was greater than 9.22 µM. Further, the activity change, negative = inhibition was 4.39% in assay [2] and 12.2% in assay [4]. Also, the Potency result in [3], in [8] and in [9] was “inactive” throughout. Also, the activity, negative = inhibition in assay [5] is 5.82%.
Turning to `Nc1nc(N)c(CCCCc2ccccc2)c(N)n1`, the Potency was greater than 11.4 µM in [1], greater than 46 µM in assay [6] and greater than 9.22 µM in assay [7]. Besides, the values for the activity change, negative = inhibition in assay [2], in [3] and in [4] were 17.9%, -0.2% [at 2.29 µM] and 2.59%, respectively. Moreover, the activity, negative = inhibition in assay [5] was 1.49%. Also, the Potency result in [8] and in assay [9] was “inactive” in each case.
For `O=C(O)/C=C(/C(=O)O)[C@]12CCN3CC4=CCO[C@@H]5CC(=O)N[C@@H]1[C@H]5[C@H]4C[C@H]32`, the Potency in assay [1] was greater than 11.4 µM; in assay [6] it was greater than 46 µM; in [7] it was greater than 9.22 µM. The activity change, negative = inhibition in assay [2] was 9.14%; in assay [3], -15% [at 2.29 µM]; in assay [4], -1.3%. Further, the activity, negative = inhibition in assay [5] was -7.59%. Further, the Potency entry in assay [8] and in [9] was “inactive” each time.
